Compounds with a hit are over-represented: about 5.3% of the library has one in this group of screens.
ALOX15B inhib: qHTS Assay for Inhibitors of 15-hLO-2 (15-human lipoxygenase 2). purified 15hLO-2, xylenol orange hydroperoxide absorbance. Potency, µM (top dose mostly 57.1 µM), for the others: at the top dose activity change, negative = inhibition, most hits filed as inhibitors. Polyunsaturated fatty acid lipoxygenase ALOX15B (Homo sapiens), O15296. 0.56% of 110,000 active; also: potency is read from the fitted curve at half-maximal effect; nearly all actives have a fitted effect of over 60% in size
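Purified human 15hLO-2 (50 nM final) preincubated with compounds 15 min at room temperature in 25 mM Hepes pH 7.5, 0.01% Triton X-100, then 45 uM arachidonic acid added for 90 min; hydroperoxide detected via ferrous/xylenol orange, 573/405 nm absorbance ratio.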
IMPase cell inh: qHTS Assay for Identifying the Cell-Membrane Permeable IMPase Inhibitors | Inositol monophosphatase 1 (Rattus norvegicus), P97697 | CHO-M1 cells, IP1 accumulation, HTRF TR-FRET ratio | inhibition (IP1 accumulation), % at 46.1 µM | 120,000 tested, under 10 active; active = well fitted curve in the direction sought with a large enough effect in the signal ratio, not every such curve was filed as active; inconclusive = small, poorly fitted or top-dose-only effect, or a change in a side signal; inactive = no such curve, though single readings can be large or run the other way; the % refers to the signal ratio;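 also: cells stimulated with carbachol in lithium chloride buffer; plate controls were DMSO basal wells for no effect and reference inhibitor wells for full effect; higher means more IMPase inhibition seen as more IP1 and lower FRET ratio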
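In this qHTS, compounds (final up to 46 uM) act on CHO-M1 cells that are then activated through the M1 receptor with carbachol, in pH 7.4 buffer containing 50 mM LiCl, for 30 min. IP1 accumulation is quantified by the IP-One immunoassay.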
IMPase Li inh: qHTS Assay for Identifying the Cell-Membrane Permeable IMPase Inhibitors: Potentiation with Lithium | CHO-M1 cells, IP1 TR-FRET (IP-One), carbachol + lithium | Potency, µM (series often up to 59.4 µM), without a hit: at the top dose activity, negative = IMPase inhibition, usual class: inhibitors | 0.35% of 210,000 active | AID 1457, 2008;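 also: IP1 builds up when IMPase is blocked and the TR-FRET signal falls; potency is read from the fitted curve at half-maximal effect; plate controls were basal vehicle for no effect and high inhibitor control for full effect; nearly all actives have a fitted effect of over 50% in size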
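IP1 accumulation measured by competitive TR-FRET in lysed CHO-M1 cells after 30 min compound exposure at 37C, with a small lithium addition to potentiate weak responses. Hill-equation AC50 from ratio and donor-channel data.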
PNC inhibitor: High Content Assay for Compounds that inhibit the Assembly of the Perinucleolar Compartment; PC3M PTB-GFP, PNC prevalence imaging, 16 h; stronger effect = lower value; activity change (PNC), negative = inhibition, % at 10 µM; 3.1% of 140,000 active; AID 2417, 2010;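 active = readout at or below -70, meaning at least 70% loss of cells showing the perinucleolar compartment, a nuclear body marking cancer cells; inconclusive = readout between -30 and a set limit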;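 also: plate controls were DMSO wells for no effect and camptothecin positive control wells for full effect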
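Compounds are pinned in duplicate onto adhered PC3M cells stably expressing GFP-tagged PTB and incubated 16 h at 37 C. Cells are then fixed, nuclei stained with Hoechst, and PNC-positive cells counted.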
HPGD inh: qHTS Assay for Inhibitors of HPGD (15-Hydroxyprostaglandin Dehydrogenase) | Potency, µM, for the others: at the highest dose activity change, negative = inhibition, actives largely listed as inhibitors | AID 894, 2007 | 15-hydroxyprostaglandin dehydrogenase [NAD(+)] (Homo sapiens), P15428 | 4.3% of 150,000 active | purified HPGD, NADH fluorescence kinetic, PGE2 substrate; active = well fitted inhibition curve with a large enough effect, not every such curve was filed as active; inconclusive = small, poorly fitted or top-dose-only effect, or another doubt; inactive = no such curve, though single readings can be large or run the other way; also: potency is read from the fitted curve at half-maximal effect
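NADH formation kinetics: reaction with 30 uM PGE2 and 1 mM NAD+ (final), 20 nM enzyme, Tris-HCl pH 8 with Tween 20, after 15 min compound preincubation at room temperature. Fluorescence change, last versus first of five reads.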
ALOX12 inhib: qHTS Assay for Inhibitors of 12-hLO (12-human lipoxygenase). Polyunsaturated fatty acid lipoxygenase ALOX12 (Homo sapiens), P18054. purified 12-hLO, xylenol orange hydroperoxide absorbance. Potency, µM (top dose mostly 57.1 µM), for the others: at the top dose activity change, negative = inhibition, most hits filed as inhibitors. 0.12% of 150,000 active; also: potency is read from the fitted curve at half-maximal effect; nearly all actives have a fitted effect of over 55% in size
Target sequence (P18054 whole entry, looked up): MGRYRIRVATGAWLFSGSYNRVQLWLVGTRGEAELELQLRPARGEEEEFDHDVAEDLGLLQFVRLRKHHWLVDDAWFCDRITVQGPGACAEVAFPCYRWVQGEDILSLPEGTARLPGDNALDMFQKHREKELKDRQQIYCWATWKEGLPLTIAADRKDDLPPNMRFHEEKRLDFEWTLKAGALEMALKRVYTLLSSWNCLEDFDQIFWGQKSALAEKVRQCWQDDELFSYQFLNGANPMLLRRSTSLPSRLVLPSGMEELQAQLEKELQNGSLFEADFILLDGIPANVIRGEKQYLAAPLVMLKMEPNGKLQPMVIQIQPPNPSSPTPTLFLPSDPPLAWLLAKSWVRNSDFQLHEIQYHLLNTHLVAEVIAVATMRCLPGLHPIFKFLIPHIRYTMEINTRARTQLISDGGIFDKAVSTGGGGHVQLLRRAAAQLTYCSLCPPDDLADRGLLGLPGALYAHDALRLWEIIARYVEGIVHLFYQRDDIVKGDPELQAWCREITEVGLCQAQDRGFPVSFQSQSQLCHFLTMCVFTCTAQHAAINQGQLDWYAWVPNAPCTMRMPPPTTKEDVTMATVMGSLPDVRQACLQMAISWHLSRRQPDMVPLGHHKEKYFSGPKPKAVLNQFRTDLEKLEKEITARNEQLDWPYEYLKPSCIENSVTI
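Xylenol orange chromogenic assay: hydroperoxide from 12hLO oxidises Fe(II), giving red-shifted Fe(III)-XO absorbance. Conditions: 150 nM enzyme, 40 uM arachidonic acid, 25 mM Hepes pH 7.0, 0.01% Triton X-100, 30 min, room temperature.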
Active calls of the source: *; ? = inconclusive; · = no result given; [ ] = dose if it differs, or a comment. Unless noted, calls follow the shape of the dose curve; as a rule, active = well fitted curve in the direction sought with a large enough effect; inconclusive = small, poorly fitted or top-dose-only effect, or another doubt; inactive = no such curve, though single readings can be large; an effect the other way counts as inactive or inconclusive. Unless noted, % is scaled to controls: 0 for no effect and ±100 for the full control effect.

SMILES	ALOX15B inhib	IMPase cell inh	IMPase Li inh	PNC inhibitor	HPGD inh	ALOX12 inhib
COc1ccc(-c2cc(=O)c3c(O)cc(O[C@@H]4OC(COC5OC(C)C(O)C(O)[C@@H]5O)C(O)C(O)C4O)cc3o2)cc1 (some centres not stated)	12%	·	-4%	·	22µM*	-5%
O=[N+]([O-])c1ccc(O)c(/C=N\N=C2c3ccccc3-c3ccccc32)c1	·	·	20%	?	-18%	0%
O=C(CN1CCC(O)(c2ccc3c(c2)OCO3)CC1)OC1CCCCC1	16%[2.29 µM]	-8	-9%[38.3 µM]	-84*	6%	0%
Cc1cccc(-n2c(SCC(=O)Nc3ncc(Cl)cc3Cl)nc3ccccc32)c1	·	6	10%	-108*	-10%	1%
CCOC(=O)c1cc(C#N)c(NCc2ccccc2)nc1C	-5%	2	1%[38.3 µM]	-25	-27%	-2%
COc1ccc(/C=N/NC(=O)c2ccc(CSc3nc(C)cc(C)n3)cc2)c(OC)c1OC	·	·	5%	76	35µM*	3%
CCCCCC(O)/C=C/C=C\CCCCCCCC(=O)O (configuration not stated)	·	·	15%	·	-2%	-1%
N[C@@H](Cc1cc(-c2ccc(Cl)cc2Cl)cc(CP(=O)(O)O)c1O)C(=O)O	6%	1	4%	·	?	-8%
COc1cc(C(=O)OCCNC(=O)c2ccncc2)cc(OC)c1OC	·	5	2%	-111*	-9%	2%
CCOC(=O)Nc1cccc(C(=O)O)c1	·	0	0%	-104*	1%	-3%
COC(=O)c1ccc(C(=S)N2CCOCC2)cc1	-10%	0	-9%	10	28µM*	1%
COc1ccccc1OCCC(=O)OCC(=O)c1c(N)n(C)c(=O)n(C)c1=O	·	·	-3%	·	·	·
CCCCOC(=O)CSc1nc(N)c(C#N)c(-c2ccc(OCC)cc2)c1C#N	2%	?	?	?	-17%	-1%
COc1cc(/C=N/NC(=S)Nc2cccc(Cl)c2C)ccc1OCC(=O)N1CC(C)OC(C)C1 (configuration not stated)	·	-2	-8%	-15	-21%	4%
COc1nn(C(C)C(=O)N2N=C(C(F)F)CC2(O)C(F)F)cc1[N+](=O)[O-] (configuration not stated)	·	1	4%	?	-10%	3%
CSc1ccc(C(=S)N2CCN(CCO)CC2)cc1	9%	16	4%	?	25µM*	3%
O=C(c1cc(-c2ccncc2)nc2ccccc12)N1CCN(S(=O)(=O)/C=C/c2ccccc2)CC1	54%	7	·	?	·	-7%
O=C1CN(C(=O)COC(=O)c2cccc(OCc3ccccc3)c2)c2ccccc2N1	·	2	17%	-28	-10%	10%
CC(NC(=O)CSc1nnc(-c2cccnc2)n1N)c1ccccc1 (configuration not stated)	·	·	-4%	·	·	·
O=C1C=C(Nc2ccc(O)cc2)CC(c2ccco2)C1 (configuration not stated)	·	-21	17%	2	22µM*	?
CCSC1=NSC2=NC(=O)/C(=C\c3coc4ccccc4c3=O)C(=N)N12	·	·	0%	?	28µM*	?
COc1cccc(/C=N/N2C(=O)CSC2=S)c1O	·	·	23%	?	25µM*	?
O=C(c1ccccc1)c1sc(N2CCCCCC2)nc1-c1ccccc1	10%	3	15%[38.3 µM]	-17	-16%	2%
CCN(CC)CC(=O)N1c2ccccc2Sc2ccc(Cl)cc21	·	13	24%	-100*	-15%	10%
